Measured values: PubChem BioAssay (NCATS)
Inconclusive results are not listed. Where a call stands in place of a potency, no number is given. Calls of active or inactive are those of the source. Calls follow the shape of the dose curve; as a rule, active = well fitted curve in the direction sought with a large enough effect; inconclusive = small, poorly fitted or top-dose-only effect, or another doubt; inactive = no such curve, though single readings can be large; an effect the other way counts as inactive or inconclusive.

How the values were obtained:
PA-1 = test: Primary qHTS to identify gynecologic anti-cancer compounds using libraries of approved drugs and bioactive compounds (AID 1345084); settings: Gynecologic cancer cell panel viability, ATPlite luminescence, 48 h; series mostly up to 57.5 µM; also: nearly all actives have a fitted effect of over 55% in size; also: potency is read from the fitted curve at half-maximal effect
Outline: (§1)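 48 h compound exposure at 37 C, 5% CO2; five-point qHTS. ATPlite luminescence readout of cell ATP.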

SKOV3 = test: as above; settings: Gynecologic cancer cell panel viability, ATPlite luminescence, 48 h; series mostly up to 57.5 µM
Outline: as §1

Tov112D = test: as above; settings: Gynecologic cancer cell panel viability, ATPlite luminescence, 48 h; series mostly up to 57.5 µM
Outline: as §1

[1] = Drug repurposing screens with cells derived from glioblastoma tumor samples (AID 1345199); settings: GBM patient neurospheres viability, ATP luminescence, 48 h; Potency: tumour line A; series mostly up to 46.1 µM; also: nearly all actives have a fitted effect of over 40% in size
Outline: (§2)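 Four patient lines of CD133+ GBM neurospheres were screened at several concentrations; hits were retested in those lines plus three slower-growing GBM lines, using 48-hour treatment and ATP-based viability.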

astro = test: as above; settings: viability, ATP luminescence, 48 h; series mostly up to 45.9 µM
Outline: as §2

[2] = qHTS assay to identify inhibitors of the type 1 interferon - major histocompatibility complex class I in skeletal muscle: Counter screen cell viability and HiBit confirmation (AID 1347412); settings: iHSKM muscle cells + IFN-b, HiBiT or CellTiter-Glo, 24 h; Potency: HiBiT; Viability, at 45.9 µM (top of the series); also: nearly all actives have a fitted effect of over 60% in size; also: potency is read from the fitted curve at half-maximal effect
Outline: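 CRISPR HLA-B*08:01-HiBit immortalized human myoblasts (C25cl48) stimulated with 4 ng/ml IFN-beta and compounds (12-point 1:3, top 46 uM final) for 24 h at 37 C. Duplicate plates read by HiBit lytic luminescence or CellTiter Glo ATP.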

Tov-21-G = test: Primary qHTS to identify gynecologic anti-cancer compounds using libraries of approved drugs and bioactive compounds (AID 1345084); settings: Gynecologic cancer cell panel viability, ATPlite luminescence, 48 h; series mostly up to 57.5 µM; also: nearly all actives have a fitted effect of over 55% in size; also: potency is read from the fitted curve at half-maximal effect
Outline: as §1

COc1ccc(S(=O)(=O)Nc2cccnc2Nc2ccc(O)cc2)cc1
Potency (PA-1): 1 µM (active) | Potency (SKOV3): 6.31 µM (active) | Potency (Tov112D): 1.78 µM (active)

O=C1c2c(O)cccc2[C@@H]([C@@H]2O[C@H](CO)[C@@H](O)[C@H](O)[C@H]2O)c2cc(CO)cc(O)c21
Potency [1]: inactive | Potency (astro): inactive

C#CCC(Cc1cnc2nc(N)nc(N)c2n1)c1ccc(C(=O)N[C@@H](CCC(=O)O)C(=O)O)cc1 (stereo partly drawn)
Potency (astro): inactive

CC(C)c1cnn2c(NCc3ccccc3)cc(NCCCCCCN)nc12
Potency [2]: inactive

COC1=C(OC)C(=O)C(CC=C(C)CCC=C(C)CCC=C(C)CCC=C(C)CCC=C(C)CCC=C(C)CCC=C(C)CCC=C(C)CCC=C(C)CCC=C(C)C)=C(C)C1=O
Potency [1]: inactive | Potency (astro): inactive

Cc1cc(Nc2ncc3c(n2)N(C)C(=O)N(c2cc(NC(=O)c4cccc(C(F)(F)F)c4)ccc2C)C3)n(C)n1
Potency [2]: 0.883 µM (active)

Cc1ncc(-c2ccnc(Nc3ccc(S(C)(=O)=O)cc3)n2)n1C(C)C
Potency (PA-1): 5.01 µM (active) | Potency (Tov-21-G): 10 µM (active) | Potency (Tov112D): 10 µM (active)

C[C@H]1C[C@H]2[C@@H]3CCC4=CC(=O)C=C[C@]4(C)[C@@H]3C(=O)C[C@]2(C)[C@@]1(O)C(=O)CO
Potency [1]: inactive | Potency (astro): inactive

CC1(C)[C@H](O[C@H]2O[C@H](C(=O)O)[C@@H](O)[C@H](O)[C@H]2O[C@@H]2O[C@H](C(=O)O)[C@@H](O)[C@H](O)[C@H]2O)CC[C@@]2(C)[C@H]1CC[C@]1(C)[C@H]2C(=O)C=C2[C@H]3C[C@@](C)(C(=O)O)CC[C@]3(C)CC[C@]21C
Potency [1]: inactive | Potency (astro): inactive

CC(C)(N)c1ccc(-c2nc3ccccc3nc2-c2ccccc2)cc1
Potency (Tov-21-G): inactive | Potency (Tov112D): inactive | Potency [2]: inactive

Cc1ccc2nc(NCCN)c3ncc(C)n3c2c1
Potency [2]: 3.13 µM (active)

COc1cc(O)c2c(c1)C1OC1C[C@H](O)[C@H](O)C(=O)C=CC[C@H](C)OC2=O (stereo partly drawn)
Potency [2]: 8.83 µM (active)

Cn1cc(CNCC2CCN(c3ncc(C(=O)NO)cn3)CC2)c2ccccc21
Potency [2]: 0.157 µM (active)
